The subject of the experiment is Vero E6 infected with SARS-CoV-2. The experiment in a line: morphology score (similarity to uninfected cells); higher = more like uninfected cells. The conditions noted are these: 24 h.
As to `O=C1c2ccccc2C(Cc2ccnc(F)c2)(Cc2ccnc(F)c2)c2ccccc21` (10 µM), the morphology score was -0.17. Molecule `CC(C)CN(C[C@@H](O)[C@H](Cc1ccccc1)NC(=O)O[C@H]1CCOC1)S(=O)(=O)c1ccc(N)cc1` [amprenavir] (10 µM) registered a morphology score of 0.0911.

`CC(C)c1onc(-c2c(Cl)cccc2Cl)c1COc1ccc(/C=C/c2cccc(C(=O)O)c2)c(Cl)c1` (10 µM): the morphology score came to 0.151. Under `CN(c1ncccc1CNc1nc(Nc2ccc3c(c2)CC(=O)N3)ncc1C(F)(F)F)S(C)(=O)=O` (0.833333 µM) stands -0.119; under `CCC(NC(C)C)C(O)c1ccc(O)c(O)c1` (stereo not given) [isoetharine] (10 µM), 0.128. `O=C(CCCCCCC(=O)Nc1ccccc1)NO` [vorinostat] (0.833333 µM) registered a morphology score of 0.00344. Under `CC(C)NC(=O)N1CC[C@H](NC2=Nc3cc(F)ccc3N(CC(F)F)c3ccc(Cl)cc32)C1` (0.833333 µM) stands 0.0642; under `Oc1ccc(Nc2nc(-c3ccc(Cl)cc3)cs2)cc1` (10 µM), 0.129; under `CN(C)c1nc(N)c(C(=O)Nc2cccnc2)nc1Cl` (10 µM), 0.226. Under `O=C(CCCCCCNC(=O)c1cnc(N(c2ccccc2)c2ccccc2)nc1)NO` (0.833333 µM) stands -0.13; under `CCN(CC)CCOC(=O)c1ccc(N)cc1` [procaine] (10 µM), -0.107. Consider `O=C(O)COCCN1CCN(C(c2ccccc2)c2ccc(Cl)cc2)CC1` (stereo not given) [cetirizine] (10 µM), for which the morphology score was 0.153. Under `C[C@@H](CN(C)C)CN1c2ccccc2Sc2ccccc21` (racemic) [alimemazine] (0.833333 µM) stands -0.144; under `C=CC(=O)Nc1cccc(Nc2nc(Nc3ccc(N4CCN(C(C)=O)CC4)cc3OC)ncc2C(F)(F)F)c1` [rociletinib] (10 µM), -0.408. The same measure for `CC(C)Cc1ccc(C(C)C(=O)NO)cc1` (stereo not given) [ibuproxam] (10 µM): 0.234.

As for `C=C1C[C@]23C[C@@]1(O)CC[C@H]2[C@@]12C=C[C@H](O)[C@@](C)(C(=O)O1)[C@H]2[C@@H]3C(=O)O` (10 µM), the morphology score is -0.0765. In turn, `C#C[C@]1(OC(C)=O)CC[C@H]2[C@@H]3CCC4=C[C@@H](OC(C)=O)CC[C@@H]4[C@H]3CC[C@@]21C` [ethynodiol-diacetate] (10 µM) had a morphology score of -0.0396. `O=P(O)(NCCCl)NCCCl` [palifosfamide] (10 µM) gave a morphology score of -0.0297. The same measure for `CC(=O)OCC(CCn1cnc2cnc(N)nc21)COC(C)=O` [famciclovir] (10 µM): 0.139; for `O=C(NC[C@H](O)CO)c1ccncc1Nc1ccc(I)cc1F` (0.833333 µM): -0.139; for `CN(C)CC[C@@]1(c2ccc(Cl)cc2)Cc2ccccc2C(=O)O1` (racemic) (10 µM): -0.1. `C[C@@H](C(=O)O)c1ccc(-c2ccccc2)c(F)c1` (racemic) [flurbiprofen-(+/-)] (10 µM) showed a morphology score of 0.232. The same measure for `CC(C)S(=O)(=O)NC[C@H](C)c1ccc(-c2ccc(CCNS(C)(=O)=O)cc2)cc1` [mibampator] (10 µM): 0.146; for `COc1cc2nc(N3CCCN(C)CC3)nc(NC3CCN(Cc4ccccc4)CC3)c2cc1OC` (0.833333 µM): 0.456; for `C#CCN[C@@H]1CCc2ccccc21` [rasagiline] (10 µM): 0.0975. The same measure for `COc1cc2c(cc1OC)C1CC(=O)C(CC(C)C)CN1CC2` (stereo not given) [tetrabenazine] (10 µM): 0.159; for `COc1cc2c(Oc3ccc4[nH]c(C)cc4c3F)ccnc2cc1OCC1(N)CC1` [anlotinib] (10 µM): -0.207. Consider `C=CCN1CC[C@]23c4c5ccc(O)c4O[C@H]2/C(=N/NC(=O)c2ccccc2)CC[C@@]3(O)[C@H]1C5` [naloxone-benzoylhydrazone] (10 µM), for which the morphology score came to 0.0722. Regarding `O=C1Nc2ccc(I)cc2C1=Cc1cc(Br)c(O)c(Br)c1` (10 µM), the morphology score stood at 0.384. In turn, `C/C=C(/C(=C/C)c1ccc(O)cc1)c1ccc(O)cc1` [dienestrol] (10 µM) yielded a morphology score of -0.0419. As for `O=C(O)c1cc(O)c2c(Cl)cc(Cl)cc2n1` [5,7-dichlorokynurenic-acid] (10 µM), the morphology score is -0.0314. The same measure for `Cn1c(=O)c2c(ncn2CC(=O)Nc2ccc(-c3ccccc3)nn2)n(C)c1=O` (10 µM): 0.382; for `Cc1nnc2n1-c1sc(CCC(=O)N3CCOCC3)cc1C(c1ccccc1Cl)=NC2` [apafant] (10 µM): -0.0825; for `Cc1cccc(C)c1OCC(=O)N[C@@H](Cc1ccccc1)[C@@H](O)C[C@H](Cc1ccccc1)NC(=O)[C@H](C(C)C)N1CCCNC1=O` [Lopinavir] (10 µM): 0.184. `CC1(C)S[C@@H]2[C@H](NC(=O)C(C(=O)O)c3ccccc3)C(=O)N2[C@H]1C(=O)O` (stereo not given in full) [carbenicillin] (10 µM): the morphology score was found to be 0.0766. Under `CO[C@H]1/C=C/O[C@@]2(C)Oc3c(C)c(O)c4c(O)c(c5c(nc6cc(C)ccn65)c4c3C2=O)NC(=O)/C(C)=C\C=C\[C@H](C)[C@H](O)[C@@H](C)[C@@H](O)[C@@H](C)[C@H](OC(C)=O)[C@@H]1C` [rifaximin] (10 µM) stands 0.0779.

`Nc1ncnc2c1ncn2CCOCP(=O)(O)O` [adefovir] (10 µM) yielded a morphology score of -0.0616. For `CCCCN(CCCC)CCC(O)c1cc2c(Cl)cc(Cl)cc2c2cc(C(F)(F)F)ccc12` (stereo not given) [halofantrine] (10 µM), the morphology score was 0.406. `C[N+]1(C)[C@@H]2CC[C@H]1C[C@@H](OC(=O)C(O)c1ccccc1)C2` (stereo not given in full) [homatropine-methylbromide] (10 µM) displayed a morphology score of -0.0363. The molecule `CC(Cc1ccccc1)NCCC(c1ccccc1)c1ccccc1` (stereo not given) [prenylamine] (10 µM) had a morphology score of 0.878.

The values are drawn from the supplement of paper PMC13380429.
